High-throughput results (PubChem BioAssay)
The list is not random: actives were taken first. Their share in the collection is about 19%.
BCR signal inh: qHTS Assay to Find Inhibitors of Chronic Active B-Cell Receptor Signaling; ABC-DLBCL IkBa-CBG/CBR reporter, luminescence ratio, 4 h; Potency, µM (titrated, usually from 46.1 µM), for inactives: at the top dose activity change, negative = inhibition, most hits filed as inhibitors; 0.05% of 340,000 active; AID 493014, 2011; active = well fitted inhibition curve with a large enough effect in the signal ratio, with a control signal flat, not every such curve was filed as active; inconclusive = small, poorly fitted or top-dose-only effect, or effect the other way, or a change in a side signal; the % refers to the signal ratio;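 also: potency is read from the fitted curve at half-maximal effect; plate controls were basal doxycycline-induced cells for no effect and cells given 10 µM MG132 for full effect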
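Compounds up to 46 uM were incubated four hours with TMD8 cells whose green CBG68 luciferase is fused to IkappaBalpha; red CBR luminescence normalised the signal, and concentration-effect curves were fitted to fusion, red and ratio data.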
IL1B secr inh: qHTS for Inhibitors of Inflammasome Signaling: IL-1-beta AlphaLISA Primary Screen | THP-1 LPS/ATP IL-1B secretion, AlphaLISA, 16 h; hits give low values | AID 743279, 2014 | activity change, % at 57.5 µM | 4.7% of 360,000 active; in the data active = activity change below about -50%; inconclusive = mostly about -30% to -49%; also: % is scaled to controls: 0 for no effect and ±100 for the full control effect
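THP-1 cells pretreated 1 hr with compounds (up to 57.5 uM final), then stimulated with LPS (250 ng/mL final) plus ATP (1.25 mM final); secreted IL-1B measured by AlphaLISA after 16 hr, decreased signal indicating inhibition.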
MCF10A rerep: A quantitative high throughput screen for small molecules that induce DNA re-replication in MCF 10a normal breast cells; MCF 10A DNA re-replication, Hoechst nuclear intensity, 48 h; Potency, µM (titrated, usually from 46.1 µM), inactives show at the top dose activity, positive = re-replication, most hits filed as activators; AID 624296, 2012; 2.9% of 350,000 active; also: potency is read from the fitted curve at half-maximal effect; % of control where 0% means no effect; nearly all actives have a fitted effect of over 50% in size
SW480 rereplic: A quantitative high throughput screen for small molecules that induce DNA re-replication in SW480 colon adenocarcinoma cells; SW480 DNA re-replication, Hoechst DNA content imaging, 48 h; Potency, µM (top dose mostly 46.1 µM), for inactives: at the highest dose re-replication activation, hits mostly activators; 1.8% of 340,000 active; AID 624297, 2012; also: potency is read from the fitted curve at half-maximal effect; % of control where 0% means no effect; nearly all actives have a fitted effect of over 55% in size
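First, 250 cells per well were seeded. Next, compound or vehicle (23 nL) was pinned in, plates sat 48 hr at 37 C. Finally Hoechst was added for 40 min before fluorescence scanning.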
DT40 TDP1 CPT: qHTS for Inhibitors of human tyrosyl-DNA phosphodiesterase 1 (TDP1): qHTS in cells in presence of CPT. chicken DT40 Tdp1-/-;hTDP1 cells + 20 nM CPT, ATP luminescence, 48 h. Potency, µM (doses to about 46.2 µM), without a hit: at the highest dose activity change, negative = growth inhibition, usual class: inhibitors. 12% of 420,000 active. AID 686979, 2013; also: potency is read from the fitted curve at half-maximal effect; % is scaled to controls: 0 for no effect and ±100 for the full control effect; nearly all actives have a fitted effect of over 55% in size
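Cell growth measured by CellTiter-Glo luminescence after a minimum 48 h, 37 C compound exposure with 20 nM CPT in Tdp1-knockout DT40 cells stably expressing hTDP1, seeded 400/well; qHTS titration format.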
TDP1 cell noCPT: qHTS for Inhibitors of human tyrosyl-DNA phosphodiesterase 1 (TDP1): qHTS in cells in absence of CPT; 15% of 420,000 active; DT40 Tdp1-/- hTDP1 cells, no CPT, ATP luminescence, 48 h; Potency, µM (titrated, usually from 46.2 µM), without a hit: top-dose activity change, negative = growth inhibition, usual class: inhibitors; also: potency is read from the fitted curve at half-maximal effect; % is scaled to controls: 0 for no effect and ±100 for the full control effect; nearly all actives have a fitted effect of over 55% in size
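Growth kinetics read by CellTiter-Glo luminescence after ≥48 hr at 37 °C. Cells: DT40 Tdp1-/- stably carrying human TDP1, 400 per well, compound exposure in the absence of CPT (DMSO vehicle).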
The depositor's hits bear a star; u = inconclusive; x = no result shown; ! = not active in a repeat; [ ] = another dose, or the depositor's remark. Unless noted, calls follow the shape of the dose curve; as a rule, active = well fitted curve in the direction sought with a large enough effect; inconclusive = small, poorly fitted or top-dose-only effect, or another doubt; inactive = no such curve, though single readings can be large; an effect the other way counts as inactive or inconclusive.

SMILES	BCR signal inh	IL1B secr inh	MCF10A rerep	SW480 rereplic	DT40 TDP1 CPT	TDP1 cell noCPT
CN(Cc1ccc(OC(F)F)cc1)C(=O)/C=C/c1ccc(S(=O)(=O)N2CCOCC2)cc1	-7%	-66*	11%	-6%	18µM*	u
Cc1ccc(N/C(=C\C(=O)c2ccccc2)C(=O)O)cc1	u	0	0%	0%	-8%	-8%
O=C(/C=C/c1ccc(Cl)cc1Cl)NCCSCc1ccccc1	u	-96*	u	1%	-4%	0%
CN1CCc2c(sc(NC(=O)c3ccco3)c2C(N)=O)C1	3%	0	-1%	-5%	13%	-1%
COc1cccc(N2CCN(c3ccc4nnc(CCC(=O)Nc5ncccc5C)n4n3)CC2)c1	-6%	3	4%	-10%	-25%	-15%
O=c1c(O[C@@H]2O[C@H](CO)[C@H](O)[C@H](O)[C@H]2O)c(-c2ccc(O)c(O)c2)oc2cc(O)cc(O)c12	1%	x	x	x	x	x
CN(C(=O)CCS(=O)(=O)c1ccc2c(c1)oc(=O)n2C)C1CCCCC1	-1%	-15	12%	-17%	13%	-7%
Cc1cc(NC(=O)CSc2nc(C(C)(C)C)nc3ccccc23)no1	1%	0	u	u	u	u
Cn1cc(/C=N/NC(N)=S)c2ccccc21	u	-10	-2%	0%	13µM*	3.3µM*
COc1cc(OC)cc(C2=Cc3ccc(OC)cc3C(CC(C)=O)N2c2ccc(C#CCCO)cc2)c1 (configuration not stated)	x	-7	x	x	u	21µM*
CCCN1C2CCCC1CC(NC(=O)c1ccccc1Br)C2 (configuration not stated)	0%	2	-15%	-1%	0%	-20%
Cc1nc2ccccc2cc1C(=O)NCc1ccccc1	x	21	-1%	-15%[9.22 µM]	u	13µM*
COc1cc(CNCc2ccccn2)ccc1OCc1ccc(Cl)cc1	u	-57*	u	4%	u	u
Cc1ccc2nc(SCC(=O)N3CCC(Cc4ccccc4)CC3)nc(=O)n2c1	3%	3	-14%	-8%	u	u
COc1ccc(C2Nc3ccccc3C(=O)N2c2ccccc2F)cc1COc1ccc(NC(C)=O)cc1 (configuration not stated)	x	x	x	x	11µM*	18µM*
COc1cc(NC(=O)c2cc(-c3ccccc3O)no2)cc(OC)c1OC	x	x	x	x	2.3µM*	1.6µM*
CCOc1ccc(C2C(C(=O)Nc3ccc(OC)cc3)=C(C)Nc3nc(SCc4ccc(Cl)cc4)nn32)cc1 (configuration not stated)	x	x	x	x	-1%	-23%
COc1ccc(NC(=S)N(CCN2CCOCC2)Cc2cc3cc4c(cc3[nH]c2=O)OCCO4)cc1	u	-61*	-3%	u	u	-27%
COc1ccc(NC(=O)CSCC(=O)N(C)CC(=O)Nc2cccc3ccccc23)cc1	-15%	15	3%	-281%	u	u
Cc1sc2nc(C3CC3)nc(N3CCN(C(=O)c4ccc(F)cc4)CC3)c2c1C	u	-60*	u	u	u	23µM*
CN(Cc1ccccc1)c1ccc(C(CC(N)=O)NC(=O)c2ccccc2)cc1[N+](=O)[O-] (configuration not stated)	-9%	22	-3%	-1%	23µM*	16µM*
COc1cccc(Nc2ncc3nc(C)c(=O)n(CCc4ccccc4)c3n2)c1	x	x	x	x	0%	-5%
CC1=CC(=O)C(Sc2ccc(C)cc2)=CC1=O	x	-78*	x	x	1.8µM*	1.6µM*
Cc1cc(-c2ccc(Cl)cc2)c(C#N)c(N)n1	-1%	14	-5%	-9%	5%	-7%
CC(C)Oc1ccc(C(=O)NCCc2csc(-c3cccc(F)c3)n2)cc1	x	x	x	x	-25%	0%
SMILES	BCR signal inh	IL1B secr inh	MCF10A rerep	SW480 rereplic	DT40 TDP1 CPT	TDP1 cell noCPT
CC1=NN(Cc2ccccc2)C(=O)C1C(c1ccc(Cl)cc1)C(C#N)C#N (configuration not stated)	21µM*	-29	u	u	10µM*	10µM*
CC1(c2ccccc2)NC(=O)N(CC(=O)Nc2ccc(S(=O)(=O)NC3=NCCCCC3)cc2)C1=O (configuration not stated)	x	-3	1%	5%	-2%	21%
COc1ccc(NC(=O)CN(c2cc(C)cc(C)c2)S(=O)(=O)c2c(C)noc2C)cc1Cl	x	x	x	x	u	23µM*
CCOc1ccccc1-c1nc(-c2ccc(NC(=O)Cc3ccc(OC)cc3)cc2)no1	17%	-18	u	3%	u	u
CC1CCN(CC(=O)Nc2ccc(S(=O)(=O)N3C(C)CCCC3C)cc2)CC1 (configuration not stated)	0%	0	1%	-4%	u	15µM*
CC(=O)Oc1ccc2c(c1)OC(c1ccccc1)CC21CC(C)(C)NC(=S)N1 (configuration not stated)	-6%	2	22%	0%	16µM*	12µM*
COc1cc(OC)c(NC(=O)c2sc3ncn(CC(=O)N4CCOCC4)c(=O)c3c2C)cc1Cl	-7%	-3	1%	-7%	1%	14%
Cc1nc(CC(=O)N2CCC(n3c(C4CCC4)nc4cccnc43)CC2)cs1	x	x	x	x	16%[9.04 µM]	-4%
c1ccc2c(c1)[nH]c1c(N3CCC4(CC3)OCCO4)ncnc12	16%	-12	u	17%	16µM*	7.3µM*
Cc1ccc(NC(=O)Cn2ccn(-c3ccc(F)c(F)c3)c(=O)c2=O)cc1C	x	x	x	x	-2%	-2%
C[C@H]1CN([C@@H](C)CO)C(=O)CCCn2cc(nn2)CO[C@@H]1CN(C)C(=O)Nc1ccc(N2CCN(C)CC2)cc1	x	4	x	x	-5%	-6%
CC1/C=C/C=C/C=C/C=C/C=C/C=C/C=C/C(OC2OC(C)C(O)C(N)C2O)CC2O[C@@](O)(CC(O)CC(O)C(O)CCC(O)CC(O)CC(=O)OC(C)[C@H](C)C1O)CC(O)C2C(=O)O (some centres not stated)	x	x	x	x	-1%	0%
COC(=O)[C@@H](NS(=O)(=O)c1cc(Br)ccc1Br)C(C)C	x	25	x	x	u	u
O=C(NN=Cc1cc([N+](=O)[O-])ccc1O)c1cccc2ccccc12	x	65	0%	u	7.3µM*	7.3µM*
